This is part of a sample that, as a whole, favours compounds with a hit. Of some 83,000 tested, about 20% had one in any assay.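 Percent growth is the endpoint: 0 to 100 indicates growth inhibition (40 means 60% inhibition), 0 means no net growth, and negative values indicate cell death.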 Calls of active or inactive are those of the source. How the source made its calls: active means growth percent below 10; inactive means the rest.
Columns and labels:
Test in all cases: NCI-60 one-dose screen, 48 h (100 = growth as untreated, 0 = no growth, -100 = all killed)
Details in all cases: 10 µM unless noted
[1] = system: T-47D breast
[2] = system: BT-549 breast
[3] = system: SW-620 colon
[4] = system: MCF7 breast
[5] = system: HCT-116 colon
[6] = system: HCC-2998 colon
[7] = system: KM12 colon
[8] = system: MDA-MB-435 melanoma

Measured: growth

C[C@H]1[C@H](C)CC[C@]2(C(=O)O)CC[C@]3(C)C(=CC[C@@H]4[C@@]5(C)C/C(=C/c6ccco6)C(=O)C(C)(C)[C@@H]5CC[C@]43C)[C@H]12
active: [1] -14.3% [100 µM] | [2] -62.5% [100 µM] | [3] -44.9% [100 µM] | [4] -74.7% [100 µM] | [5] -73% [100 µM] | [6] -81.4% [100 µM] | [7] -73.5% [100 µM]

O=C(O)CC1CCCCC1c1ccccc1 (stereo not drawn)
inactive: [1] 104% | [2] 96% | [3] 111% | [5] 98.4% | [6] 106% | [7] 110%

COc1cc(/C=C/C(=O)/C=C/c2ccc(-n3ccnc3C)cc2)ccc1O
inactive: [1] 54.5% | [2] 95.5% | [5] 90.6%
active: [3] 2.17% | [4] 4.86% | [6] -47.3% | [7] -49.7%

CCC(Br)(CC)C(=O)c1ccc(OCC(=O)O)c(Cl)c1Cl
inactive: [1] 112% | [2] 79.1% | [3] 112% | [4] 92.8% | [5] 102% | [6] 91.5% | [7] 103%

N#Cc1c(Cl)nc(SCC2CO2)nc1-c1ccccc1 (stereo not drawn)
inactive: [1] 97.3% | [2] 81.4% | [3] 111% | [4] 83.9% | [5] 88.8% | [6] 111% | [7] 110%

CCCc1cc2cc(-n3nc(C)c4c3CC(C)(C)CC4=O)cc(NC3CCSCC3)c2c(=O)[nH]1
inactive: [1] 54.7% | [2] 61.5% | [3] 32.4% | [4] 36.5% | [5] 19.8% | [6] 46.9% | [7] 41.7%

C=C(C)C1CCC2(C(=O)O)CCC3(C)C(CCC4C5(C)CCC(OC(=O)NCc6ccccc6)C(C)(C)C5CCC43C)C12 (stereo not drawn)
inactive: [1] 33.9% | [2] 64.8% | [3] 34.9% | [4] 35.9% | [5] 18% | [6] 51.3% | [7] 28.1%

O=C1/C(=C/c2cccc(OCc3ccccc3)c2)Oc2cc(OCCN3CCCCC3)ccc21
inactive: [1] 89.9% | [2] 75.6% | [3] 67.3% | [4] 50.7% | [5] 52.8% | [6] 93.3% | [7] 67.9%

Cc1ccc2c(c1)/C(=N\N=C/c1cn(C(C)C)c3ccccc13)C(=O)N2
active: [4] 8.52%
inactive: [1] 24.9% | [8] 18.8% | [3] 46.4% | [5] 28.1% | [6] 49.4% | [7] 73.7%

COc1cc2c(c(OC)c1)C1c3cc(OC)ccc3NC(=O)N1CC2 (stereo not drawn)
active: [8] 9.36%
inactive: [1] 88.7% | [3] 49.4% | [4] 58.3% | [5] 65.2% | [6] 94% | [7] 49.4%

Cc1cccc(/C=C2\N=C(c3ccccc3)N(c3ccc(S(N)(=O)=O)cc3)C2=O)c1
inactive: [1] 85.2% | [8] 92.3% | [3] 104% | [4] 82.1% | [5] 83.9% | [6] 99.8% | [7] 98.1%

CCCOc1ccc(-c2nc(-c3ccc(N)cc3)cs2)cc1
inactive: [1] 84.9% | [8] 107% | [3] 113% | [4] 86% | [5] 95.5% | [6] 114% | [7] 115%

O=C1COCCN1c1ccc(NCc2cn(Cc3ccc(F)cc3)c3ccccc23)cc1
active: [1] -19.8% | [4] 4.76% | [5] 6.21%
inactive: [8] 99.1% | [3] 28.1% | [6] 81.9% | [7] 98.6%

COCCCNc1nc(NC(=O)c2cc(Br)cc(C(F)(F)F)c2)cc(-c2cccnc2)n1
inactive: [1] 65% | [8] 88.4% | [3] 86.9% | [4] 83.8% | [5] 85.6% | [6] 114% | [7] 105%

CCCn1ccnc1C(O)c1ccc(OCc2ccccc2)c(OC)c1 (stereo not drawn)
inactive: [1] 83.3% | [8] 94.3% | [3] 98% | [4] 85.4% | [5] 92.6% | [6] 95.8% | [7] 101%

COc1ccc(C(=O)CCC(=O)O)cc1
active: [5] 7.77%
inactive: [1] 33.9% | [8] 107% | [3] 84.5% | [4] 21.2% | [6] 102% | [7] 103%

O=C(NCCCNC(=O)OCc1ccc2cccc(O)c2n1)OCc1ccc2cccc(O)c2n1
active: [3] 4.75% | [5] -46.3%
inactive: [1] 49.1% | [8] 18.5% | [4] 19.3% | [6] 85.1% | [7] 53.3%

C/C=C/C1OC23CCCCC2C(C#N)(C(=N)O3)C1(C#N)C#N (stereo not drawn)
inactive: [1] 84.9% | [8] 91.8% | [3] 92.9% | [4] 86.2% | [5] 94.2% | [6] 109% | [7] 96.3%

COc1ccc(-c2cc(-c3ccccc3)nc(SCCCCCC(=O)NO)n2)cc1
inactive: [1] 22.7% | [8] 37.5% | [3] 29.7% | [4] 49.8% | [5] 21.6% | [6] 78.8% | [7] 70.8%

CCNc1cc2c(cc1Br)-c1ccccc1C2=O
inactive: [1] 34.4% | [8] 114% | [3] 98.9% | [4] 26.8% | [5] 97.8% | [6] 102% | [7] 83.4%

Cc1nc(Cl)c2c(n1)N(C)c1ccc(Cl)cc1C(C)C2 (stereo not drawn)
inactive: [1] 71% | [8] 85.9% | [3] 86.5% | [4] 95.6% | [5] 80.1% | [6] 98.6% | [7] 92.4%

COc1ccc(C(=O)CSc2nccc(Nc3ccc(C(=O)O)cc3)n2)cc1
inactive: [1] 102% | [8] 106% | [3] 95.6% | [4] 101% | [5] 95.7% | [6] 104% | [7] 101%

O=C(N/N=C\c1cc(Cl)ccc1O)N/N=C/c1cc(Cl)ccc1O
inactive: [1] 49.6% | [8] 47.7% | [3] 42.3% | [4] 46.2% | [5] 16% | [6] 46.1% | [7] 44.4%

Cn1cc(-c2noc(-c3cn(C)c4ncc(F)cc34)n2)c2cc(Cl)ccc21
inactive: [1] 14% | [8] 68.5% | [3] 47.4% | [4] 38.5% | [5] 44.5% | [6] 97% | [7] 61.1%

C[C@@H](NC(=O)[C@@H](CC(=O)N1CCC(N2CCCCC2)CC1)N1C(=O)[C@@H](N2C(=O)OC[C@@H]2c2ccccc2)[C@H]1/C=C/c1cccc(Cl)c1)c1ccccc1
inactive: [1] 29.9% | [3] 66.3% | [4] 20.8% | [5] 53.7% | [6] 28.5% | [7] 71.3%
active: [8] 1.09%

Oc1ccc(N=Nc2nccs2)c(O)c1
active: [5] 5.98%
inactive: [1] 58.1% | [8] 64.4% | [3] 41.3% | [4] 57.1% | [6] 73.4% | [7] 51.7%

CCOc1ccc2sc(NS(=O)(=O)c3ccc(N)cc3)nc2c1
inactive: [1] 122% | [8] 107% | [3] 115% | [4] 97.4% | [5] 110% | [6] 107% | [7] 105%

Cc1ccc(-c2cc(-c3ccc(C)cc3)nc(NCCNc3ccnc4cc(Cl)ccc34)n2)cc1
active: [1] -69.2% | [3] -64.9% | [5] -84.5% | [6] -80.2% | [7] -73%
inactive: [2] 57.7%

Cc1ccc2c(c1)C(C)Cc1c(Cl)ncnc1N2C (stereo not drawn)
active: [8] 6.38% | [7] 9.89%
inactive: [1] 51.8% | [3] 16.6% | [4] 13.5% | [5] 12.9% | [6] 20.5%

Brc1ccc2c(c1)CN(C1CCCCC1)CO2
inactive: [1] 96.2% | [8] 103% | [3] 100% | [4] 106% | [5] 108% | [6] 102% | [7] 100%

From PubChem BioAssay (NCI)
